# Compound activity as filed in PubChem BioAssay.
# Cruzain Triton = cruzain (T. cruzi) inhibition with detergent. P25779. actives 0.43% (n = 200,000). Potency, µM, for inactives: max response, negative = inhibition, most hits filed as inhibitors. purified cruzain, Z-FR-AMC fluorescence, 0.01% Triton;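 further: plate controls were neutral wells for no effect and buffer without enzyme for full effect; nearly all actives have a fitted effect of over 40% in size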
# Target sequence (P25779 123-467 limits assumed): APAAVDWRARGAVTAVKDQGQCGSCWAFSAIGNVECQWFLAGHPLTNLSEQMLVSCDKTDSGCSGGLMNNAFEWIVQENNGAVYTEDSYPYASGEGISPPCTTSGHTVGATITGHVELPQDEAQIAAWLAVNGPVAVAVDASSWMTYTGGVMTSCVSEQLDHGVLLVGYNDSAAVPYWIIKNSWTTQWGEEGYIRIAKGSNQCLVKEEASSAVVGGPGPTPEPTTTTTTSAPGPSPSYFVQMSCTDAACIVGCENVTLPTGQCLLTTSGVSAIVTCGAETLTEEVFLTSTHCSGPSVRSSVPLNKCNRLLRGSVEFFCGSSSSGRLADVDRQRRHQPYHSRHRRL
#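 Steps: dispense cruzain (1.5 nM final) in acetate buffer pH 5.5 with DTT and 0.01% Triton X-100; pin-transfer compounds; incubate 15 min RT; add Z-FR-AMC (2 uM final); read fluorescence every 30 s, using the 60 s intensity change.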
# Cruzain inh noDet = cruzain (T. cruzi) inhibition without detergent | purified cruzain, Z-FR-AMC fluorescence, no detergent | Potency, µM, inactives show max response, negative = inhibition, usual class: inhibitors | actives 2.3% (n = 200,000);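 further: plate controls were enzyme without inhibitor for no effect and buffer without enzyme for full effect; nearly all actives have a fitted effect of over 40% in size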
#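 Purified cruzain at 1.5 nM, pre-incubated 15 min with compound at room temperature in 100 mM sodium acetate pH 5.5, 5 mM DTT, 0.00005% Triton X-100. Reaction started with 2 uM Z-FR-AMC; AMC fluorescence increase over 60 s gives rate.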
# NS1 inh = blocks influenza NS1 protein function; Potency, µM (titrated, usually from 46.1 µM), without a hit: at the highest dose activity, positive = more growth; actives 0.4% (n = 270,000); calls by dose curve; further: actives are rising curves; nearly all actives have a fitted effect of over 50% in size
#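 Growth recovery, yeast-based: influenza A NS1 expressed in S. cerevisiae causes slow growth, and suppressors are detected by OD600. The parent strain without NS1 is used as positive control.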
# * = called active by the depositor; ? = inconclusive; . = no result given. This is one part of a sample in which hits are shown more often than they occur. Unless noted, the call rests on the fitted dose curve; in most records, active means well fitted curve in the direction sought with a large enough effect; inconclusive means small, poorly fitted or top-dose-only effect, or another doubt; inactive means no such curve, though single readings can be large; an effect the other way counts as inactive or inconclusive. Potency means the concentration at half of the fitted maximal effect.
SMILES,Cruzain Triton,Cruzain inh noDet,NS1 inh
CCOC(=O)Cn1c(=O)cc(C)c2c(C)nn(-c3cccc(F)c3)c21,-1.1%,-5.8%,.
O=C(Nc1nc(C2C3CC4CC(C3)CC2C4)cs1)c1cc2cc([N+](=O)[O-])ccc2oc1=O (stereo not given),-2.1%,25.1µM*,-5.1%
CCOc1ccc(Br)cc1S(=O)(=O)Nc1ccc(C(=O)OCC(=O)N(C)c2ccccc2)cc1,-7.3%,-15.9%,11.9%
O=C(COC(=O)c1ccc(-c2nnc(-c3ccccc3)o2)cc1)c1ccccc1,-1.5%,7.94µM*,1.7%
CCCCOC(=O)c1ccc(NC(=O)c2ccc3c(c2)CCN3S(=O)(=O)c2ccccc2)cc1,-0.5%,12.6µM*,.
COc1ccc(/C=N/NC(=O)c2cccc([N+](=O)[O-])c2)cc1OC(=O)c1ccccc1,-0.8%,25.1µM*,14.4%
CC(C)C[C@H](NC(=O)c1nc[nH]c1C(=O)NCc1ccccc1)C(=O)OC(C)(C)C,.,.,7.0%
Cc1ccc(NS(=O)(=O)c2cccc(C(=O)N/N=C/c3c(C)nn(-c4ccccc4)c3N3CCCC3)c2)c(C)c1,-2.1%,31.6µM*,?
Cc1ccc2[nH]c(=O)c(CN(Cc3ccccc3)Cc3nnnn3C3CCCC3)cc2c1,-11.7%,11.6%,-41.1%
O=C(NC(Cc1ccccc1)C(=O)NC1CC1)OCc1ccccc1 (stereo not given),.,.,-1.6%
Cc1c(C(=O)Nc2ccc(Nc3ccccc3)cc2)cccc1[N+](=O)[O-],.,.,-23.3%
CCOC(=O)c1c(NC(=O)CSc2nnc(Cc3ccccc3)o2)sc(C)c1C,-8.9%,-6.4%,-17.8%
CCc1nc(NCc2ccco2)c2oc3ccccc3c2n1,-7.5%,-8.8%,-88.3%
COc1cc(/C=C2\N=C(C)OC2=O)cc(OC)c1OC,.,.,10.0%
CC(C)(CNC(=O)C1CCCC1)CNC(=O)C1CCCC1,-0.8%,-6.3%,9.1%
COC(=O)Cc1c(C)c2ccc(O)c(CN3CCCC(C)C3)c2oc1=O (stereo not given),25.1µM*,?,3.0%
Cc1ccc(NC(=O)c2c(C)nc3sc(C(=O)Nc4ccc(F)cc4)c(N)c3c2-c2ccc(Cl)cc2)c(C)c1,0.0%,-8.1%,.
O=C(c1cc(C(=O)NCc2ccccc2)c(=O)n(Cc2ccccc2)c1)c1cc(Br)ccc1O,8.6%,3.98µM*,?
Cc1ccc(CCNC(=O)c2ccc3c(c2)N(Cc2cccc(F)c2)C(=O)c2ccccc2S3)cc1,-3.9%,?,.
CC(=O)Oc1ccc(C2(c3ccc(OC(C)=O)cc3)C(=O)Nc3ccccc32)cc1,-0.1%,4.9%,.
COc1ccc(F)c(C2C(C#N)=C(N)Oc3n[nH]c(C(C)(C)C)c32)c1 (stereo not given),-10.7%,2.1%,-3.8%
COc1ccc(OC)c(NC(=O)CCNC(=O)c2ccco2)c1,.,.,15.3%
Cc1cc2nc(-c3ccccn3)c(-c3ccccn3)nc2cc1C,.,.,-5.9%
CCCCCCC1CC(C)(C(=O)CNc2nncs2)OC1=O (stereo not given),-3.7%,3.7%,-4.3%
COC(=O)c1cc(NC(=O)CC2SC(=Nc3ccccc3)N(CCc3c[nH]c4ccccc34)C2=O)cc(C(=O)OC)c1 (stereo not given),14.6%,5.01µM*,29.2%
SMILES,Cruzain Triton,Cruzain inh noDet,NS1 inh
Cc1cccc(OCC(=O)Nc2ccccc2C(=O)OCc2cc(=O)n3nc(C4CC4)sc3n2)c1,0.3%,3.7%,.
CCN(CC)C(=O)C1CCN(S(=O)(=O)c2ccc3c(c2)CCCN3C(C)=O)CC1,-0.2%,-2.0%,.
Cc1ccc2nc(CN3CCN(C(=O)Nc4ccc(F)cc4)CC3)oc2c1,-0.9%,8.8%,.
O=C(CSc1ccccc1)Nc1ccc(-c2nc3ccccc3[nH]2)cc1,-16.0%,?,11.9%
O=C(CNC(=O)c1ccc(Cl)cc1)OCC(=O)c1ccccc1,.,.,6.2%
COc1ccc(C2NCCc3c2[nH]c2ccccc32)cc1CSc1nc2ccccc2s1 (stereo not given),-10.2%,25.1µM*,?
C=C(C(=O)O)C(CCCCCC)C(=O)O (stereo not given),.,.,5.8%
COc1ccc(-c2nc(NC(=O)c3ccccc3)sc2-c2ccc([N+](=O)[O-])cc2)cc1,-1.8%,7.94µM*,27.0%
Cc1nn(C(=O)c2ccco2)c(C)c1CN1C(=O)c2ccccc2C1=O,2.4%,-2.8%,?
CCC1CSC(Nc2ccc(C(=O)/C=C/c3ccc(Br)cc3)cc2)=N1 (stereo not given),-11.2%,25.1µM*,?
COc1ccc(C2CC(c3ccccc3)=NN2c2ccc(Cl)c(C(=O)O)c2)cc1 (stereo not given),.,.,9.6%
CCc1ccc(CNC(=O)c2ccc3c(c2)nc2n3CCC(C)C2)cc1 (stereo not given),-3.9%,-0.8%,.
COc1ccc(CCNC(=O)CN(c2ccc(OC)c(OC)c2)S(C)(=O)=O)cc1OC,6.4%,9.9%,3.4%
O=C(CCN1C(=O)/C(=C/c2ccc3c(c2)OCO3)SC1=S)Nc1ccccc1,-5.3%,7.94µM*,18.1%
CN1C(=O)/C(=N\OC(=O)c2ccccc2Cl)c2ccccc21,.,.,-3.8%
O=C(N=c1nc2ccccn2s1)c1ccccc1,1.7%,-17.0%,11.2µM*
CN(C)S(=O)(=O)c1ccc(C(=O)NCc2nc3ccccc3s2)cc1,.,.,2.6%
CC(C)C(C(=O)NCc1ccco1)N(CC1CCCO1)C(=O)CNS(=O)(=O)c1ccccc1 (stereo not given),.,.,-3.0%
O=S(=O)(c1ccc(OC(F)(F)F)cc1)N1CCC(c2nnnn2-c2ccc(F)cc2)CC1,-0.2%,-7.7%,.
Cc1ccc(Cl)cc1N1CCN(C(=O)c2ccc3c(c2)CCN3S(=O)(=O)c2ccccc2)CC1,0.2%,?,.
Cc1cc(Cl)ccc1OCC(=O)Nn1c(C)ccc1C,-2.9%,2.51µM*,-6.3%
O=C(Nc1ccccc1)N1CC[C@@]2(CCCN(C(=O)c3ccncc3)C2)C1,-2.0%,-6.1%,.
COc1ccc(/C=C2\CCCC3C2=NN(C(=O)COC(=O)CNC(=O)c2ccccc2)C3c2ccc(OC)cc2)cc1 (stereo not given),-25.7%,15.8µM*,-1.8%
O=C(CSc1ncnc2sc3c(c12)CCC3)N1CCOCC1,.,.,1.5%
Cc1ccc2oc(=O)cc(CN3CCC(C)CC3)c2c1,-5.3%,-13.6%,-9.8%
SMILES,Cruzain Triton,Cruzain inh noDet,NS1 inh
CC1CCN(c2nc(-c3ccc(Br)cc3)nc3ccccc23)CC1,0.1%,6.1%,.
Cc1ccc(NC(=O)c2c(C)cc(C)nc2SCC(=O)Nc2ccc(Br)cc2)cc1,-5.1%,-20.4%,.
Cc1nc(C(=O)Nc2ccc(Cl)cc2Cl)nn1-c1cc(OC(C)C)c(Cl)cc1Cl,-0.9%,25.1µM*,24.3%
COc1ccc(C)cc1NC(=O)C1CCN(S(=O)(=O)c2ccc3[nH]c4c(c3c2)CCCCC4)CC1,-0.6%,15.8µM*,.
COc1ccc(N2CCCn3c2nc2c3c(=O)n(CCN3CCOCC3)c(=O)n2C)cc1,7.7%,-0.6%,6.1%
COc1ccccc1CNC(=O)c1ccc2nc3[nH]c4ccccc4c3nc2c1,-2.5%,?,-4.8%
CCOc1ccc2nc(N3CCCC(C(=O)Nc4cccc(Cl)c4C)C3)sc2c1 (stereo not given),-5.7%,3.4%,.
CCNC(=O)CC1C(=O)N(c2ccc(F)cc2)C(=O)N1Cc1ccc(OC)cc1 (stereo not given),3.8%,-9.9%,2.2%
Cc1ccc(-c2csc(NC(=O)COc3ccc(N(C)S(=O)(=O)c4ccc(C)cc4)cc3)n2)cc1,0.9%,6.31µM*,13.8%
CCOc1cc(/C=N/NC(=O)CNc2ccc(C)cc2)ccc1OC(=O)c1ccccc1,-2.7%,10µM*,?
C=C(c1ccc(OCCO)cc1)c1ccc(OCCO)cc1,-2.3%,-13.7%,6.5%
Cc1ccc(NC(=O)CCn2cnc3ccccc3c2=O)cc1,.,.,-1.8%
